Reference: ChEMBL document CHEMBL4513139, “CO-ADD screening of University of Strathclyde (UK) compounds”
Results with a measured potency or affinity are listed apart.

Experiments:
Klebsiella pneumoniae = conditions: Concentration 32 ug.mL-1; ASSAY_TEST Inhibition of Bacterial Growth; detection method Absorption (OD600); MEDIA CAMHB; plate type 384well; NBS; CORNING #3640; time 18 hr
Candida albicans = conditions: 32 ug/mL
Cryptococcus neoformans = conditions: Concentration 32 ug.mL-1; ASSAY_TEST Inhibition of Fungal Growth; detection method Resazurin; Absorption (OD600-OD570); plate type 384well; NBS; CORNING #3640

`CCOP(=O)(OCC)C(Cc1cn(Cc2cnc(C)nc2N)nn1)C(=O)O.O=C(O)C(F)(F)F` (stereo not drawn) gave an Inhibition (Klebsiella pneumoniae) of -0.1%, an Inhibition (Candida albicans) of 2.73% and an Inhibition (Cryptococcus neoformans) of -36.59%.
